Data as given in PubChem BioAssay AID1159580 (chemical genetic matrix, 2015).
Hit rate of the full screen: of about 5,500 compounds, about 2,000 (36%) were called active. About 18% were inconclusive and are not listed. No stated cut-off is given here; in the data, active means normalized growth mostly below about 0.91 (no sharp cut-off); inconclusive means no clear call, values can overlap the other calls; inactive means mostly above about 0.92. This is one part of the list.

Assay: chemical genetic growth profiling, strain panel (AID 1159580);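 further: tested at 20 µM; growth read once vehicle control cultures reached saturation at 30 °C; 1 = growth at the plate median or of vehicle wells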
Conditions: growth OD
[1] = S. cerevisiae deletion strains, locus YMR307W, strain GAS1, stronger effect = lower value
[2] = S. cerevisiae deletion strains, locus YPL055C, strain LGE1, stronger effect = lower value
[3] = S. cerevisiae deletion strains, locus YAL013W, strain DEP1, stronger effect = lower value
[4] = S. cerevisiae deletion strains, locus YBR229C, strain ROT2, stronger effect = lower value
[5] = S. cerevisiae deletion strains, locus YDL101C, strain DUN1, stronger effect = lower value
[6] = S. cerevisiae deletion strains, locus YDR150W, strain NUM1, stronger effect = lower value
[7] = S. cerevisiae deletion strains, locus YEL061C, strain CIN8, stronger effect = lower value
[8] = S. cerevisiae deletion strains, locus YGR078C, strain PAC10, stronger effect = lower value
[9] = S. cerevisiae deletion strains, locus YHR030C, strain SLT2, stronger effect = lower value
[10] = S. cerevisiae deletion strains, locus YHR087W, strain rtc3, stronger effect = lower value
[11] = S. cerevisiae deletion strains, locus YJR043C, strain POL32, stronger effect = lower value
[12] = S. cerevisiae deletion strains, locus YJR075W, strain HOC1, stronger effect = lower value
[13] = S. cerevisiae deletion strains, locus YLR039C, strain RIC1, stronger effect = lower value
[14] = S. cerevisiae deletion strains, locus YLR058C, strain SHM2 (second series), stronger effect = lower value
[15] = S. cerevisiae deletion strains, locus YLR085C, strain ARP6, stronger effect = lower value
[16] = S. cerevisiae deletion strains, locus YLR262C, strain YPT6, stronger effect = lower value
[17] = S. cerevisiae deletion strains, locus YML094W, strain GIM5, stronger effect = lower value
[18] = S. cerevisiae deletion strains, locus YMR219W, strain ESC1, stronger effect = lower value
[19] = S. cerevisiae deletion strains, locus YMR263W, strain SAP30, stronger effect = lower value
[20] = S. cerevisiae deletion strains, locus YNL153C, strain GIM3, stronger effect = lower value
[21] = S. cerevisiae deletion strains, locus YNL298W, strain CLA4 (second series), stronger effect = lower value
[22] = S. cerevisiae deletion strains, locus YNL322C, strain KRE1, stronger effect = lower value
[23] = S. cerevisiae deletion strains, locus YNR030W, strain Alg12, stronger effect = lower value
[24] = S. cerevisiae deletion strains, locus YOL006C, strain TOP1, stronger effect = lower value
[25] = S. cerevisiae deletion strains, locus YPL241C, strain CIN2, stronger effect = lower value
[26] = S. cerevisiae deletion strains, locus YPR135W, strain CTF4, stronger effect = lower value

Measured: normalized growth

O=C1NCN(c2ccccc2)C12CCN(CC1COc3ccccc3O1)CC2 (stereo not given)
inactive: S. cerevisiae deletion strains, locus YAL040C, strain CLN3, stronger effect = lower value 1 | S. cerevisiae deletion strains, locus YCL061C, strain MRC1 (second series), stronger effect = lower value 1.01 | S. cerevisiae deletion strains, locus YDR363W, strain ESC2, stronger effect = lower value 0.998 | S. cerevisiae deletion strains, locus YER002W, strain NOP16, stronger effect = lower value 1.02 | S. cerevisiae deletion strains, locus YGR229C, strain SMI1, stronger effect = lower value 0.999 | [1] 0.999 | S. cerevisiae deletion strains, locus YNL128W, strain TEP1, stronger effect = lower value 1.04 | S. cerevisiae deletion strains, locus YNL175C, strain NOP13, stronger effect = lower value 1.02 | S. cerevisiae deletion strains, locus YNL197C, strain WHI3, stronger effect = lower value 1.02 | S. cerevisiae deletion strains, locus YNL224C, strain SQS1, stronger effect = lower value 1 | S. cerevisiae deletion strains, locus YOR083W, strain WHI5 (second series), stronger effect = lower value 1.04 | [2] 1.01

Cc1cccc(C)c1NC(=O)C(C)Oc1ccc(Cl)cc1Cl (stereo not given)
inactive: [3] 1.01 | [4] 1 | [5] 1.01 | [6] 1.02 | [7] 0.996 | [8] 1 | [9] 0.989 | [10] 1.01 | S. cerevisiae deletion strains, locus YJL187C, strain SWE1, stronger effect = lower value 1.01 | [11] 1 | [12] 0.998 | S. cerevisiae deletion strains, locus YKL190W, strain CNB1, stronger effect = lower value 0.999 | [13] 0.961 | [14] 0.997 | [15] 1.02 | [16] 0.963 | [17] 1.09 | [18] 1.01 | [19] 1 | [1] 0.929 | [20] 1.02 | [21] 1.02 | [22] 1 | [23] 1.01 | [24] 1.04 | [2] 1.04 | [25] 1.05 | [26] 1.01 | S. cerevisiae strains, strain wild type, stronger effect = lower value 0.995

N#CCOc1ccc(Cl)cc1Cl
inactive: [3] 0.99 | [4] 0.97 | [5] 0.976 | [6] 0.95 | [7] 0.99 | [8] 0.965 | [9] 0.95 | [10] 0.977 | [11] 0.975 | [12] 0.915 | [13] 1.07 | [14] 0.954 | [15] 1 | [16] 1.01 | [17] 0.983 | [18] 0.955 | [19] 0.987 | [1] 1.06 | [20] 0.997 | [21] 1.02 | [22] 0.96 | [23] 0.997 | [24] 1.06 | [2] 1.12 | [25] 0.985 | [26] 0.968

Oc1cc(Cl)ccc1Oc1ccc(Cl)cc1Cl
active: S. cerevisiae deletion strains, locus YAL021C, strain ccr4, stronger effect = lower value 0.0638 | S. cerevisiae deletion strains, locus YAL026C, strain drs2, stronger effect = lower value 0.0609 | S. cerevisiae deletion strains, locus YAL030W, strain snc1, stronger effect = lower value 0.0536 | S. cerevisiae deletion strains, locus YBL061C, strain skt5, stronger effect = lower value 0.0556 | S. cerevisiae deletion strains, locus YBR009C, strain hhf1, stronger effect = lower value 0.061 | S. cerevisiae deletion strains, locus YBR023C, strain chs3, stronger effect = lower value 0.0591 | S. cerevisiae deletion strains, locus YBR171W, strain sec66, stronger effect = lower value 0.0725 | S. cerevisiae deletion strains, locus YBR231C, strain swc5, stronger effect = lower value 0.0579 | S. cerevisiae deletion strains, locus YBR279W, strain paf1, stronger effect = lower value 0.0562 | S. cerevisiae deletion strains, locus YCL011C, strain gbp2, stronger effect = lower value 0.0544 | S. cerevisiae deletion strains, locus YCL016C, strain dcc1, stronger effect = lower value 0.0625 | S. cerevisiae deletion strains, locus YCL069W, strain vba3, stronger effect = lower value 0.0589 | S. cerevisiae deletion strains, locus YCR088W, strain abp1, stronger effect = lower value 0.0589 | S. cerevisiae deletion strains, locus YDL005C, strain med2, stronger effect = lower value 0.0705 | S. cerevisiae deletion strains, locus YDL040C, strain nat1, stronger effect = lower value 0.0546 | S. cerevisiae deletion strains, locus YDR001C, strain nth1, stronger effect = lower value 0.0558 | S. cerevisiae deletion strains, locus YDR069C, strain doa4, stronger effect = lower value 0.0627 | S. cerevisiae deletion strains, locus YDR137W, strain rgp1, stronger effect = lower value 0.0997 | S. cerevisiae deletion strains, locus YDR159W, strain sac3, stronger effect = lower value 0.0882 | S. cerevisiae deletion strains, locus YDR195W, strain ref2 0.117 | S. cerevisiae deletion strains, locus YDR297W, strain sur2, stronger effect = lower value 0.0544 | S. cerevisiae deletion strains, locus YDR334W, strain swr1, stronger effect = lower value 0.0588 | S. cerevisiae deletion strains, locus YDR335W, strain msn5, stronger effect = lower value 0.0583 | S. cerevisiae deletion strains, locus YDR392W, strain spt3, stronger effect = lower value 0.0729 | S. cerevisiae deletion strains, locus YEL003W, strain gim4, stronger effect = lower value 0.0524 | S. cerevisiae deletion strains, locus YEL037C, strain rad23, stronger effect = lower value 0.0551 | S. cerevisiae deletion strains, locus YEL061C, strain CIN8 (second series), stronger effect = lower value 0.0576 | S. cerevisiae deletion strains, locus YER015W, strain faa2, stronger effect = lower value 0.0585 | S. cerevisiae deletion strains, locus YER016W, strain bim1, stronger effect = lower value 0.0591 | S. cerevisiae deletion strains, locus YER111C, strain swi4, stronger effect = lower value 0.0671 | S. cerevisiae deletion strains, locus YER155C, strain BEM2 (second series), stronger effect = lower value 0.0885 | S. cerevisiae deletion strains, locus YFR010W, strain ubp6, stronger effect = lower value 0.0707 | S. cerevisiae deletion strains, locus YGL167C, strain pmr1, stronger effect = lower value 0.0693 | S. cerevisiae deletion strains, locus YGL173C, strain kem1, stronger effect = lower value 0.0649 | S. cerevisiae deletion strains, locus YGL227W, strain vid30, stronger effect = lower value 0.0625 | S. cerevisiae deletion strains, locus YGL240W, strain doc1, stronger effect = lower value 0.0739 | S. cerevisiae deletion strains, locus YGL253W, strain hxk2, stronger effect = lower value 0.054 | S. cerevisiae deletion strains, locus YHR013C, strain ard1, stronger effect = lower value 0.104 | S. cerevisiae deletion strains, locus YHR027C, strain rpn1, stronger effect = lower value 0.059 | [9] 0.104 | S. cerevisiae deletion strains, locus YHR079C, strain IRE1, stronger effect = lower value 0.121 | S. cerevisiae deletion strains, locus YHR142W, strain chs7, stronger effect = lower value 0.0756 | S. cerevisiae deletion strains, locus YJL092W, strain hpr5, stronger effect = lower value 0.0585 | S. cerevisiae deletion strains, locus YJL095W, strain BCK1 (second series), stronger effect = lower value 0.0552 | S. cerevisiae deletion strains, locus YJL095W, strain BCK1, stronger effect = lower value 0.127 | S. cerevisiae deletion strains, locus YJL115W, strain asf1, stronger effect = lower value 0.0692 | S. cerevisiae deletion strains, locus YJL129C, strain trk1, stronger effect = lower value 0.084 | S. cerevisiae deletion strains, locus YJL154C, strain vps35, stronger effect = lower value 0.0565 | S. cerevisiae deletion strains, locus YJL164C, strain tpk1, stronger effect = lower value 0.0601 | S. cerevisiae deletion strains, locus YJL166W, strain qcr8, stronger effect = lower value 0.0623 | S. cerevisiae deletion strains, locus YJR066W, strain TOR1, stronger effect = lower value -0.00201 | S. cerevisiae deletion strains, locus YKL160W, strain elf1, stronger effect = lower value 0.0596 | S. cerevisiae deletion strains, locus YKR026C, strain gcn3, stronger effect = lower value 0.0592 | S. cerevisiae deletion strains, locus YKR091W, strain srl3, stronger effect = lower value 0.0544 | S. cerevisiae deletion strains, locus YLL001W, strain dnm1, stronger effect = lower value 0.0612 | S. cerevisiae deletion strains, locus YLL026W, stronger effect = lower value 0.0561 | S. cerevisiae deletion strains, locus YLL041C, strain sdh2, stronger effect = lower value 0.0533 | S. cerevisiae deletion strains, locus YLR027C, strain aat2, stronger effect = lower value 0.0538 | S. cerevisiae deletion strains, locus YLR113W, strain HOG1, stronger effect = lower value 0.158 | S. cerevisiae deletion strains, locus YLR221C, strain rsa3, stronger effect = lower value 0.0589 | S. cerevisiae deletion strains, locus YLR258W, strain gsy2, stronger effect = lower value 0.0574 | S. cerevisiae deletion strains, locus YLR262C, strain YPT6 (second series), stronger effect = lower value 0.0751 | S. cerevisiae deletion strains, locus YLR320W, strain mms22, stronger effect = lower value 0.0752 | S. cerevisiae deletion strains, locus YLR342W, strain FKS1, stronger effect = lower value 0.0642 | S. cerevisiae deletion strains, locus YLR357W, strain rsc2, stronger effect = lower value 0.118 | S. cerevisiae deletion strains, locus YLR370C, strain arc18, stronger effect = lower value 0.0628 | S. cerevisiae deletion strains, locus YLR384C, strain iki3, stronger effect = lower value 0.057 | S. cerevisiae deletion strains, locus YML120C, strain ndi1, stronger effect = lower value 0.0562 | S. cerevisiae deletion strains, locus YMR058W, strain fet3, stronger effect = lower value 0.0596 | S. cerevisiae deletion strains, locus YMR125W, strain sto1, stronger effect = lower value 0.0732 | S. cerevisiae deletion strains, locus YMR129W, stronger effect = lower value 0.0549 | S. cerevisiae deletion strains, locus YMR205C, strain PFK2, stronger effect = lower value 0.0834 | S. cerevisiae deletion strains, locus YMR231W, strain pep5, stronger effect = lower value 0.0636 | S. cerevisiae deletion strains, locus YNL071W, strain lat1, stronger effect = lower value 0.0584 | S. cerevisiae deletion strains, locus YNL183C, strain NPR1, stronger effect = lower value 0.00315 | S. cerevisiae deletion strains, locus YNL209W, strain ssb2, stronger effect = lower value 0.0563 | S. cerevisiae deletion strains, locus YNL248C, strain rpa49, stronger effect = lower value 0.0865 | S. cerevisiae deletion strains, locus YNL322C, strain KRE1 (second series), stronger effect = lower value 0.0621 | S. cerevisiae deletion strains, locus YNR049C, strain mso1, stronger effect = lower value 0.0553 | S. cerevisiae deletion strains, locus YOR001W, strain rrp6, stronger effect = lower value 0.0701 | S. cerevisiae deletion strains, locus YOR070C, strain gyp1, stronger effect = lower value 0.0564 | S. cerevisiae deletion strains, locus YOR080W, strain dia2, stronger effect = lower value 0.0614 | S. cerevisiae deletion strains, locus YOR083W, strain WHI5, stronger effect = lower value 0.0594 | S. cerevisiae deletion strains, locus YOR106W, strain vam3, stronger effect = lower value 0.066 | S. cerevisiae deletion strains, locus YOR231W, strain MKK1, stronger effect = lower value 0.109 | S. cerevisiae deletion strains, locus YOR265W, strain rbl2, stronger effect = lower value 0.0537 | S. cerevisiae deletion strains, locus YOR270C, strain vph1, stronger effect = lower value 0.0953 | S. cerevisiae deletion strains, locus YOR290C, strain snf2, stronger effect = lower value 0.0603 | S. cerevisiae deletion strains, locus YPL051W, strain arl3, stronger effect = lower value 0.0598 | S. cerevisiae deletion strains, locus YPL078C, strain atp4, stronger effect = lower value 0.0627 | S. cerevisiae deletion strains, locus YPL106C, strain sse1, stronger effect = lower value 0.103 | S. cerevisiae deletion strains, locus YPL240C, strain hsp82, stronger effect = lower value 0.0561 | S. cerevisiae deletion strains, locus YPL256C, strain CLN2, stronger effect = lower value 0.121
